Measured values as given in PubChem BioAssay (NCATS).
Results filed as inconclusive are left out. A call without a number means that no potency is given here. Activity calls are given as the source filed them. The call rests on the fitted dose curve; in most records, active means well fitted inhibition curve with a large enough effect; inconclusive means small, poorly fitted or top-dose-only effect; inactive means flat fitted curve, though single readings scatter.

Test: P-glycoprotein substrates identified in KB-8-5-11 adenocarcinoma cell line, qHTS therapeutic library screen (AID 1346987); further: nearly all actives have a fitted effect of over 65% in size
Method in brief: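 P-gp-mediated resistance screen: KB-8-5-11 cells treated 72 h with compounds in dose-response. CellTiter-Glo viability.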
Potency means the concentration at half of the fitted maximal effect.

C=C1C(=O)O[C@@H]2[C@H]3C(C)=CC(=O)C3=C(C)[C@@H](OC(=O)/C(C)=C\C)[C@H](O)[C@@H]12
Potency: inactive

O=C(CO)[C@@H](O)[C@H](O)[C@H](O)CO
Potency: inactive

O=C(C1CCCCC1)N(CCN1CCN(c2ccccc2O)CC1)c1ccccn1
Potency: inactive

Cc1ccc(N2CCN(CCC3NC(=O)c4ccccc43)CC2)cc1C (configuration not stated)
Potency: inactive

C/C=C(\C)[C@@H]1C(C)=C[C@@H]2[C@H]([C@@H]1/C=C/C=C/C(=O)O)[C@@H](C)CC[C@@H]2O
Potency: 11.4 µM (active)

O=C[C@H](O)[C@@H](O)[C@H](O[C@H]1O[C@H](CO)[C@@H](O[C@H]2O[C@H](CO)[C@@H](O)[C@H](O)[C@H]2O)[C@H](O)[C@H]1O)[C@H](O)CO
Potency: inactive

Cc1ccc(C(C)C)c(O[C@@H]2O[C@H](CO)[C@@H](O)[C@H](O)[C@H]2O)c1
Potency: inactive

NCCCC[C@H](NC(=O)[C@@H]1CCCN1C(=O)[C@@H]1CSSC[C@H](N)C(=O)N[C@@H](Cc2ccc(O)cc2)C(=O)N[C@@H](Cc2ccccc2)C(=O)N[C@@H](CCC(N)=O)C(=O)N[C@@H](CC(N)=O)C(=O)N1)C(=O)NCC(N)=O
Potency: inactive

COc1cc(C(=O)O)ccc1NC(=O)C1NC(CC(C)(C)C)C(C#N)(c2ccc(Cl)cc2F)C1c1cccc(Cl)c1F (configuration not stated)
Potency: inactive

O=C(Nc1cccc(C(F)(F)F)c1)Nc1ccc(Br)cc1-c1nn[nH]n1
Potency: inactive

CCCn1ncc(CN2CCCC(C(=O)c3cccc(OC(C)C)c3)C2)c1C (configuration not stated)
Potency: inactive

CCOC(=O)N1CCC(N2CCC[C@@H](NC(=O)c3ccccc3C)C2)CC1
Potency: inactive
